The results in this text go back to the supplement of paper PMC8773631.

Counter-ions that a name gives are not always drawn. ± gives the uncertainty stated by the source.

The experiment deals with NCC-MFS5-C1. As to the kind of experiment: cell viability relative to DMSO control; higher = less growth inhibition. Particulars: 10 µM; treatment time: 3 days. The procedure: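 NCC-MFS5-C1 myxofibrosarcoma cells (1x10^4 per well, 384-well) were treated on day 2 with 10 µM of each drug. On day 5, viability was read by CCK-8 absorbance at 450 nm and normalised to the DMSO control (%), n = 2.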
For the compound `CNC(=O)c1cc(Oc2ccc(NC(=O)Nc3ccc(Cl)c(C(F)(F)F)c3)cc2)ccn1` [Sorafenib], the cell viability was 64.2 ± 1.6%.
Under `CC(=O)[C@]1(O)Cc2c(O)c3c(c(O)c2[C@@H](O[C@H]2C[C@H](N)[C@H](O)[C@H](C)O2)C1)C(=O)c1ccccc1C3=O` [Idarubicin HCl] stands 0.409 ± 0.53%; under `Fc1ccc(C(c2ccc(F)cc2)N2CCN(C/C=C/c3ccccc3)CC2)cc1` [Flunarizine 2HCl], 114 ± 12%.
With `C[C@H](NC(=O)Cc1cc(F)cc(F)c1)C(=O)N[C@H](C(=O)OC(C)(C)C)c1ccccc1`, the cell viability stood at 108 ± 11%.
Next, `Cc1ccc(NC(=O)c2ccc(CN3CCN(C)CC3)cc2)cc1Nc1nccc(-c2cccnc2)n1` [Imatinib Mesylate (STI571)]: 69.6 ± 1.4%; `COC(=O)C1=C(C#N)NC(C)=C(C(=O)OC(C)C)C1c1cccc([N+](=O)[O-])c1` (centres undefined) [Nilvadipine]: 86 ± 4.2%.
Under `CC1=C(/C=C/C(C)=C/C=C/C(C)=C/C(=O)O)C(C)(C)CCC1` [Tretinoin] stands 78.5 ± 4.5%; under `CCN(CC)CCNC(=O)c1c(C)[nH]c(/C=C2\C(=O)Nc3ccc(F)cc32)c1C` [Sunitinib], 67.9 ± 9.6%; under `CC(=O)O[C@@]12CO[C@@H]1C[C@H](O)[C@@]1(C)C(=O)[C@H](O)C3=C(C)[C@@H](OC(=O)[C@H](O)[C@@H](NC(=O)OC(C)(C)C)c4ccccc4)C[C@@](O)([C@@H](OC(=O)c4ccccc4)[C@H]21)C3(C)C` [Docetaxel], 67 ± 2.2%.
Under `O=C1CCC(N2C(=O)c3ccccc3C2=O)C(=O)N1` (centres undefined) [Thalidomide] stands 84.4 ± 8.3%; under `C=CC(=O)N1CCC[C@@H](n2nc(-c3ccc(Oc4ccccc4)cc3)c3c(N)ncnc32)C1`, 79.2 ± 0.35%; under `Nc1cccc2c1CN(C1CCC(=O)NC1=O)C2=O` (centres undefined) [Lenalidomide], 105 ± 4.7%.
As to `O=C(/C=C/c1cccc(S(=O)(=O)Nc2ccccc2)c1)NO` [Belinostat (PXD101)], the cell viability amounted to 26.9 ± 0.53%.
Under `C[C@@H](CN1CC(=O)NC(=O)C1)N1CC(=O)NC(=O)C1` [Dexrazoxane] stands 122.6 ± 1.1%; under `Nc1nc(Cl)nc2c1ncn2[C@H]1C[C@H](O)[C@@H](CO)O1` [Cladribine], 80 ± 9.5%.
Next, `C/C=C1\NC(=O)[C@H]2CSSCC/C=C/[C@H](CC(=O)N[C@H](C(C)C)C(=O)N2)OC(=O)[C@H](C(C)C)NC1=O` [Romidepsin (FK228, Depsipeptide)]: -1.35 ± 0.8%; `CCS(=O)(=O)N1CCN(c2ccc(Nc3ncc(C(N)=O)c(NC4CC4)n3)cc2)CC1`: 61.5 ± 1.8%; `COc1cc(OC)cc(N(CCNC(C)C)c2ccc3ncc(-c4cnn(C)c4)nc3c2)c1` [Erdafitinib]: 33.1 ± 2%.
Under `Nc1nc(F)nc2c1ncn2[C@@H]1O[C@H](COP(=O)(O)O)[C@@H](O)[C@@H]1O` [Fludarabine Phosphate] stands 104 ± 3.5%; under `CN1CCN(CCOc2cc(OC3CCOCC3)c3c(Nc4c(Cl)ccc5c4OCO5)ncnc3c2)CC1` [Saracatinib (AZD0530)], 62.8 ± 3.8%; under `CC[C@H](Nc1ncnc2[nH]cnc12)c1nc2cccc(F)c2c(=O)n1-c1ccccc1` [CAL-101 (Idelalisib, GS-1101)], 72.3 ± 6.2%.
On to `CNC(=O)c1cc(Oc2ccc(NC(=O)Nc3ccc(Cl)c(C(F)(F)F)c3)c(F)c2)ccn1` [Regorafenib (BAY 73-4506)], for which the cell viability worked out at 85.6 ± 6.8%.
Next, `Nc1ccn([C@@H]2O[C@H](CO)[C@@H](O)[C@@H]2O)c(=O)n1` [Cytosine β-D-arabinofuranoside hydrochloride]: 118 ± 20%; `Cc1cc(Nc2ncc(Cl)c(Nc3ccccc3S(=O)(=O)C(C)C)n2)c(OC(C)C)cc1C1CCNCC1` [Ceritinib (LDK378)]: 7.58 ± 6.4%; `CNC[C@H](O)c1ccc(O)c(O)c1` [Epinephrine Bitartrate]: 106 ± 5.9%.
In the case of `CC[C@]1(O)C[C@H]2CN(CCc3c([nH]c4ccccc34)[C@@](C(=O)OC)(c3cc4c(cc3OC)N(C=O)[C@H]3[C@@](O)(C(=O)OC)[C@H](OC(C)=O)[C@]5(CC)C=CCN6CC[C@]43[C@@H]65)C2)C1` [Vincristine], the cell viability is 29.8 ± 4.2%.
`COc1cc2ncnc(Nc3ccc(F)c(Cl)c3)c2cc1OCCCN1CCOCC1` [Gefitinib(ZD1839)]: the cell viability turned out to be 95.1 ± 3.7%.
Next, `CC(C)C[C@H](NC(=O)[C@H](Cc1ccccc1)NC(=O)c1cnccn1)B(O)O` [Bortezomib (PS-341)]: 4.89 ± 1.4%; `C[C@]12CC[C@@H]3c4ccc(O)cc4C[C@@H](CCCCCCCCC[S+]([O-])CCCC(F)(F)C(F)(F)F)[C@H]3[C@@H]1CC[C@@H]2O` (some centres undefined) [Fulvestrant]: 74.38 ± 0.27%.
